Data reported in PubChem BioAssay AID2284203 (EPA ToxCast).
Active and inactive are the calls of the source. Rule for the calls: active = hit-call score of the fitted dose curve at least 0.9, where 1 is the maximum; inactive = score below 0.9.

Each compound was assayed against human Serotonin Transporter (SET), SLC6A4 (gene 6532) (UniProt P31645) (assay: ERF_FR_TR_hSLC6A4: Eurofins (ERF) Radioligand Binding LeadHunter Assay for human Serotonin Transporter (SET) human Agonism).
Protocol: ERF_FR_TR_hSLC6A4 is a biochemical, single-readout assay that uses extracted gene-proteins in a cell-free assay. Measurements were taken 1 hour after chemical dosing in a 96-well plate. See SET Human Serotonin Transporter Binding (Antagonist Radioligand) Assay, Cerep.ERF_FR_TR_hSLC6A4 is an assay component calculated from the ERF_FR_TR_hSLC6A4 assay. It is designed to measure radioligand binding using a type of binding reporter as detected by scintillation counting with radiometry technology.Data from the assay component ERF_FR_TR_hSLC6A4 was analyzed at the assay endpoint, ERF_FR_TR_hSLC6A4, in the positive analysis fitting direction relative to DMSO as the negative control and baseline of activity. Using a type of binding reporter, loss-of-signal activity can be used to understand changes in enzymatic activity as they relate to gene SLC6A4. To generalize the intended target to other relatable targets, this assay endpoint is annotated to the transporter intended target family, where the subfamily is SLC6 / Monoamine.
Human recombinant serotonin transporter expressed in human HEK-293 cells are used in modified Tris-HCl buffer pH 7.4. A 2 ug aliquot is incubated with 0.4 nM [3H]Paroxetine for 60 minutes at 25C. Non-specific binding is estimated in the presence of 10 uM imipramine. Transporters are filtered and washed. The filters are then counted to determine [3H]Paroxetine specifically bound. Compounds are screened at 10 uM. Membrane protein may change from lot to lot; the concentration used will be adjusted if necessary.

Sequence of human Serotonin Transporter (SET), SLC6A4 (gene 6532) (P31645 whole entry, looked up): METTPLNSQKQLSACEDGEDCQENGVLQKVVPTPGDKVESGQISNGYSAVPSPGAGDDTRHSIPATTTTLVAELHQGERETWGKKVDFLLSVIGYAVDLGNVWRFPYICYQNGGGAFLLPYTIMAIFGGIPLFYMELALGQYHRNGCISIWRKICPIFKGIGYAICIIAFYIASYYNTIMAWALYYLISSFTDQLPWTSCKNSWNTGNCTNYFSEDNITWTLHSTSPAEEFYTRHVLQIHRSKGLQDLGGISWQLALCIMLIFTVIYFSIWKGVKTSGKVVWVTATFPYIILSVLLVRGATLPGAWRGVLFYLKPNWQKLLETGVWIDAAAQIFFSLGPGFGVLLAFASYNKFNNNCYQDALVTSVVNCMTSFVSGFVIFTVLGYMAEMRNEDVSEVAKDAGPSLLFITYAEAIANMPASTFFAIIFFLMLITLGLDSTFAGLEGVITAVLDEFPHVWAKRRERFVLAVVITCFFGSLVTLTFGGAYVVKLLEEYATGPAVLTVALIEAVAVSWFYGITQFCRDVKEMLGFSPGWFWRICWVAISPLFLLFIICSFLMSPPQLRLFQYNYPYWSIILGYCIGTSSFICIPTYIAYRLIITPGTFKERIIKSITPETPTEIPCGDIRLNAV

Row | SMILES | AC50 | outcome
1 | COc1cc(/C=C/C(=O)CC(=O)/C=C/c2ccc(O)c(OC)c2)ccc1O | 2120 nM (active) | –
2 | CCCCC[C@H](O)CC(=O)CCc1ccc(O)c(OC)c1 | – | inactive
3 | O=C(/C=C/c1ccc(O)cc1)CC(=O)/C=C/c1ccc(O)cc1 | 3200 nM (active) | –
